This is a sample that favours compounds with a hit; in the whole collection about 1.2% have one here.
RGS16-Gao – modulators of RGS16 binding to Galphao, primary screen, biochemical, human proteins, multiplexed bead flow cytometry; bead-based flow cytometry RGS16-Galphao binding, fluorescence; actives lie on both sides; AID 1441, 2008; binding response (% of control), % at 10 µM; Regulator of G-protein signaling 16 (Homo sapiens) + Guanine nucleotide-binding protein …; hit rate 0.38% among 220,000;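 also: Galphao activated by GDP with aluminum fluoride before binding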
Avidin fluor – green autofluorescence of compounds with avidin beads – biophysical, 488/530 nm, flow cytometry, artefact control, profiling panel | compound fluorescence 488/530 nm; stronger effect = higher value | fluorescence (KMESF) at 10 µM | hit rate 0.38% among 220,000; in the data active = fluorescence above about 47
RGS4-Gao reg – modulators of RGS4 binding to Galphao, primary screen, biochemical, multiplexed bead flow cytometry; binding response (% of control), % at 10 µM; Guanine nucleotide-binding protein G(o) subunit alpha (Homo sapiens), P09471; hit rate 0.33% among 220,000; actives lie on both sides; in the data active = binding response below about 49% or above about 150%; inactive = in between;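 also: fluorescent Galphao activated with aluminum fluoride binding bead-coupled RGS4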
Target sequence (P09471 whole entry, looked up): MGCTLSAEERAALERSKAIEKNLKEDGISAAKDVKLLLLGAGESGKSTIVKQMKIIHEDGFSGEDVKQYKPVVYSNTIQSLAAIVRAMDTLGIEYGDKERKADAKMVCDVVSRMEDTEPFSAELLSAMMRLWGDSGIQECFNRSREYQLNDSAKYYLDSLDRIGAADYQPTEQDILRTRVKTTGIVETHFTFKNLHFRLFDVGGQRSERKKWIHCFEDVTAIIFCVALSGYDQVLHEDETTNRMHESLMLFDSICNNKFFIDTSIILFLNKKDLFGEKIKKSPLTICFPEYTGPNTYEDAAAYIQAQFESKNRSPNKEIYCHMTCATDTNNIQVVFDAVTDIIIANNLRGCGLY
RGS8-Gao reg – RGS8-Galphao binding modulators, primary screen, biochemical, multiplexed bead flow cytometry | actives lie on both sides | response (percent of control binding), % at 10 µM | hit rate 0.34% among 220,000; in the data active = response below about 60% or above about 140%; inactive = in between;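 also: Galphao activated as the GDP aluminium fluoride complex binding bead-coupled RGS8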
GSH bead fluor – compound fluorescence on glutathione beads, profiling panel, artefact control, biophysical, 488/530 nm, flow cytometry | GSH beads flow cytometry, compound fluorescence 488/530 nm; stronger effect = higher value | fluorescence (KMESF) at 10 µM | hit rate 0.25% among 190,000 | AID 1776, 2009; in the data active = fluorescence above about 89;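 also: glutathione beads carrying GST-tagged Bcl family fusion proteins plus one bare bead set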
RGS7-Gao – RGS7-Galphao binding modulators, primary screen, biochemical, multiplexed bead flow cytometry | binding response (% of control), % at 10 µM | actives lie on both sides | AID 1439, 2008 | hit rate 0.35% among 220,000; in the data active = binding response below about 49% or above about 150%; inconclusive = no clear call, values can overlap the other calls; inactive = in between;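 also: fluorescent Galphao held in activated GDP-AlF4 state binding bead-coupled RGS7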
RGS4-Gao HTS – modulators of RGS–Galpha-o binding, primary screen, biochemical, multiplexed beads, flow cytometry, RGS4/7/8/16/19; shares compounds with RGS16-Gao; multiplexed bead flow cytometry; RGS4–Galpha-o binding response, % at 10 µM; hit rate 99% among 1,600; AID 1504, 2009;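 also: fluorescently labeled Galpha-o bound to GDP with aluminium fluoride binding biotinylated RGS beads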
Avidin counter – disruption of biotin probe capture by avidin, counter-screen for RGS protein interaction modulators, biochemical, flow cytometry, bead-based | shares compounds with RGS16-Gao | streptavidin beads, fluorescein-biotin binding | inhibition, % at 10 µM | 1,700 tested, under 10 active;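 active = inhibition above 50%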;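 also: median green fluorescence of gated singlet beads compared with DMSO control wells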
RGS8-Gao confirm – RGS8-Galphao binding modulators, confirmation, biochemical, multiplexed bead flow cytometry, single concentration. AID 1836, 2009. binding response (% of control), % at 10 µM. hit rate 3% among 1,700. bead-based flow cytometry RGS8-Galphao binding, fluorescence; actives lie on both sides. shares compounds with RGS16-Gao; in the data active = binding response below about 72% or above about 130%; inactive = in between;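 also: Galphao activated as GDP AlF4 complex before binding bead RGS8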
RGS7-Gao single – RGS7-Galphao binding modulators, confirmation, biochemical, multiplexed bead flow cytometry, single concentration; shares compounds with RGS16-Gao; bead-based flow cytometry RGS7-Galphao binding; actives lie on both sides; response (percent of control binding), % at 10 µM; hit rate 7.8% among 1,700; AID 1837, 2009; in the data active = response below about 75% or above about 130%; inactive = in between;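 also: fluorescent Galphao activated with GDP and aluminum fluoride binding bead-coupled RGS7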
RGS16-Gao conf – modulators of RGS16-Galphao protein binding, confirmation, biochemical, single concentration, multiplexed bead flow cytometry; shares compounds with RGS16-Gao; bead-based flow cytometry; actives lie on both sides; hit rate 4% among 1,700; response (% of control binding), % at 10 µM; in the data active = response below about 74% or above about 130%; inactive = in between;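 also: Galphao activated as the GDP aluminium fluoride complex binding bead-coupled RGS16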
RGS4-Gao confirm – modulators of RGS4-Galphao protein binding, confirmation, biochemical, single concentration, multiplexed bead flow cytometry; shares compounds with RGS16-Gao; actives lie on both sides; binding response (% of control), % at 10 µM; hit rate 4% among 1,700; in the data active = binding response below about 74% or above about 130%; inactive = in between
RGS19-Gao single – regulators of RGS19-Galphao binding, confirmation, biochemical, single point, multiplexed bead flow cytometry. shares compounds with RGS16-Gao. bead-based flow cytometry RGS19-Galphao binding; actives lie on both sides. response (percent of control binding), % at 10 µM. hit rate 5% among 1,700. AID 1841, 2009; in the data active = response below about 50% or above about 160%; inactive = in between
Large screens that a line does not name were inactive (follow-up assays come after a bar, where shown); [ ] = dose if it differs, or a comment. Unless noted, no rule for the calls is given here.

COc1ccc(-c2noc(Cc3ccc(Cl)cc3)n2)cc1OC	Avidin fluor 67, RGS7-Gao 167[activator] | RGS4-Gao HTS 109 | Avidin counter inactive | RGS8-Gao confirm inactive | RGS7-Gao single inactive | RGS16-Gao conf inactive | RGS4-Gao confirm inactive | RGS19-Gao single inactive
CCC(=O)N(CCC(c1ccc(C)cc1)c1ccco1)Cc1ccco1 (stereo unspecified)	RGS7-Gao inconclusive (no result: GSH bead fluor)
CC(=O)c1ccc(NC(=O)C(C)N2CCN(C/C=C/c3ccccc3)CC2)cc1 (stereo unspecified)	RGS4-Gao reg 161.7[activator], GSH bead fluor 246, RGS7-Gao 150.8[activator] | Avidin counter inactive | RGS8-Gao confirm inactive | RGS7-Gao single inactive | RGS16-Gao conf inactive | RGS4-Gao confirm inactive | RGS19-Gao single inactive
O=C(NC1=NCCS1)c1sc2cc(Cl)cc(Cl)c2c1Cl	none
O=C1NC(=O)/C(=C\c2ccc(OCc3cccc(C(=O)O)c3)c(Cl)c2)N1	none
CC(C)CCNC1=NCCCCC1	none
COc1ccc(OC)c2c1C(=O)C(Cl)=C(Cl)C2=O	RGS16-Gao -14.4, RGS8-Gao reg 44.7, RGS7-Gao inconclusive (no result: GSH bead fluor) | RGS4-Gao HTS 57.6
OCC1CCCCN1C(=S)Nc1cccc(Cl)c1 (stereo unspecified)	RGS7-Gao inconclusive
Cc1cc(N2CCN(C(c3ccccc3)c3ccccc3)CC2)n2ncnc2n1	none (no result: RGS16-Gao, Avidin fluor, RGS4-Gao reg, RGS8-Gao reg, RGS7-Gao) | Avidin counter inactive | RGS8-Gao confirm inactive | RGS7-Gao single inactive | RGS16-Gao conf inactive | RGS4-Gao confirm inactive | RGS19-Gao single inactive
NNC(=O)c1ccc(OCC2CC(c3ccc(Cl)cc3)=NO2)cc1 (stereo unspecified)	RGS7-Gao inconclusive (no result: GSH bead fluor)
O=S(=O)(N/N=C/c1ccc(F)cc1)c1ccccc1	none
CC(C)Oc1ccc(C(CC(=O)O)NC(=O)c2cccs2)cc1 (stereo unspecified)	none (no result: RGS16-Gao, Avidin fluor, RGS4-Gao reg, RGS8-Gao reg, RGS7-Gao) | Avidin counter inactive | RGS8-Gao confirm inactive | RGS7-Gao single inactive | RGS16-Gao conf inactive | RGS4-Gao confirm inactive | RGS19-Gao single inactive
O=C(CCC(=O)NNC(=O)COc1ccccc1)NCc1ccccc1	none
